Assay results: the OligoGym collection

Target: PLS1
Assay: pooled miR-30 sensor sort-seq; sequence = guide strand
Conditions: shRNA
Further: reference of the scale not given here.

Sequence	sensor-assay potency score (higher = more potent)
TTGTAGTTCTTCAAGCTCCTCC	0.438
TTCCTTGCTCTCTCCTTCCAGT	-0.4
ATTCCTTTCATTTAGGTCCTGC	0.408

Target: PLTP
Assay: as above
Conditions: shRNA

Sequence	sensor-assay potency score (higher = more potent)
TCATACACCTTCAAGAACCAGT	0.217
TACAGCTTCAAATCCCGTCTTC	-0.171
ACATTGGACACTTTCATCCGTC	0.0628
TTGGACACTTTCATCCGTCCAG	-0.0718
TCATACACCTTCTTGAAGGTTC	-0.197
TTAAATTGGGTACAGCTTCAAA	-1.22
TACACCTTCAAGAACCAGTAGA	-0.191
TTGAAGCATCAGCTCCTGCTGT	0.293
TTGAGCAGGACCGTCCCTGCGT	-0.0816
TTGGAATAGATTCGGAACCTGC	-0.704
ATAGATTCGGAACCTGCGCAGG	-1.18
TTCTTCTCAATCACCTCTCGCA	-0.149

Target: PLXNA3
Assay: as above
Conditions: shRNA

Sequence	sensor-assay potency score (higher = more potent)
ATCTCGGAGACCATCTTGCTGC	-1.06
TTGTGTGTCCGAGACAGTGAGC	-0.941
TTGTTGATGTTGTCCACGGGGG	-0.257
TAGATCTCGGAGACCATCTTGC	-0.165
TAGAACTCTGAGTCTCCCGCGC	-0.24
TACAAGGACAGCGTGTCTGAGG	-0.523
TGTCTTGTAGTCGATCTGCTGA	-0.0226
TAGTCTATGAGCAGCAGCTTGT	-0.951
TCACACTCGATCTTGGTGGTGA	0.265
ATGTCGAACACGAACTGCGGGT	-1.37
TTGTAGTCGATCTGCTGACGGA	-0.986
TAGTAGGTAAAGGAGGAGCGGT	-1.08

Target: PM20D1
Assay: as above
Conditions: shRNA

Sequence	sensor-assay potency score (higher = more potent)
TGACATTGAACTTGACCCCTGC	0.0724
AATACAGTCACCACTGTCCCGC	-0.75
TTGGACTGTCTGTCCAGGGTGA	0.135
TTGGATAGTGAACAGGTGGCTA	-0.715
TTGTCGTCCAGTGTGCCCCGAC	-0.594
TTGAATATGGTGAGTGCCGTGG	-0.197
TTGGACTGAGATTTTCTCGTTG	0.297
ATGACATTGAACTTGACCCCTG	-0.759
TTTCTCTCCATAAACCTGCTTA	0.0874
TTTATGAATGTATTTTCCGAAC	-1.32
TTTCTCGTTGACTCCATGGATG	-0.946
TACATTTGTTAAGTCAAGCCTG	0.298
